For 26 compounds, outcome and AC50 results are on record in PubChem BioAssay (EPA / NIEHS).

The structures appear in SMILES notation. Values joined by “and” are separate entries in the source; they are usually repeats but may differ in a detail not shown here. Equal entries are not always repeated. More than one record can exist for a structure, and the calls need not agree. Active and inactive are the calls of the source. How the source made its calls: active means hit-call score of the fitted dose curve at least 0.9, where 1 is the maximum; inactive means score below 0.9.

Read-out in one assay: Keratin 19 (KRT19), KRT19 (gene 3880)
In words: LTEA_HepaRG_KRT19: Life Technologies and Expression Analysis (LTEA) Assay for Keratin 19 (KRT19) using HepaRG (AID 2283512). Particulars: mRNA level, 48 h; actives raise or lower the signal. Put shortly:
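Gene-expression endpoint in the human liver line HepaRG after 48 h exposure to up to 100 uM test chemical with 0.5% DMSO vehicle; KRT19 mRNA by qRT-PCR, analyzed bidirectionally versus DMSO.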
Turning to `CSC(=O)c1cccc2nnsc12`, the call was inactive.

Turning to `c1ccc(Nc2ccccc2)cc1`, the call was inactive.

For orientation: AC50 means the concentration giving half of the maximal activity seen. For the compound `CCOC(=O)NCCOc1ccc(Oc2ccccc2)cc1`, the AC50 is 89.8 µM (active).

As to `CC(C)(c1ccc(O)cc1)c1ccc(O)cc1`, the call was inactive.

With `Oc1ccc(C(c2ccc(O)cc2)C(Cl)(Cl)Cl)cc1`, the AC50 was 50 µM (active).

On to `CCOC(=O)c1ccc(O)cc1`, for which the compound was classed as inactive.

For the compound `CCCCCOC(=O)COc1cc(N2C(=O)C3=C(CCCC3)C2=O)c(F)cc1Cl`, the compound was classed as inactive.

`C[C@]12CC[C@@H]3c4ccc(O)cc4C[C@@H](CCCCCCCCCS(=O)CCCC(F)(F)C(F)(F)F)[C@H]3[C@@H]1CC[C@@H]2O` (stereo not given in full): the outcome was inactive.

On to `CCCCCCC(C)OC(=O)COc1nc(F)c(Cl)c(N)c1Cl` (stereo not given), for which the result was inactive.

With `N[C@@H](Cc1cc(I)c(Oc2ccc(O)c(I)c2)c(I)c1)C(=O)O`, the AC50 was 0.0152 µM (active).

For `CCNc1nc(N)nc(Cl)n1`, the compound was classed as inactive.

With `COCCO`, the compound was classed as inactive.

Consider `CCN(Cc1c(F)cccc1Cl)c1c([N+](=O)[O-])cc(C(F)(F)F)cc1[N+](=O)[O-]`, for which the AC50 was 18.1 µM (active).

`CN(C)C(=O)Nc1ccc(Cl)c(Cl)c1`: the half-maximal activity concentration (AC50) is 50 µM (active).

Consider `CCCCOCCOCCOCc1cc2c(cc1CCC)OCO2`, for which the compound was classed as inactive.

Regarding `CCOC(=O)C(C)Oc1ccc(Oc2cnc3cc(Cl)ccc3n2)cc1` (stereo not given), the outcome was inactive.

Consider `CCSC(=O)N(CC(C)C)CC(C)C`, for which the result was inactive.

Consider `COC(=O)CSc1cc(N=c2sc(=O)n3n2CCCC3)c(F)cc1Cl`, for which the compound was called inactive.

With `c1ccc2[nH]c(-c3cscn3)nc2c1`, the AC50 was 35.2 µM (active).

In the case of `CCCCC(CC)COC(=O)c1ccccc1C(=O)O` (stereo not given), the compound was called inactive.

Take `CCOC(=O)C(C)Oc1ccc(Oc2nc3ccc(Cl)cc3o2)cc1` (stereo not given): the compound was classed as inactive.

For `O=C(c1ccccc1)C1CCCCC1`, the compound was classed as inactive.

Regarding `COc1c(Cl)ccc(Cl)c1C(=O)O`, the compound was classed as inactive.

For `CC(=O)[C@H]1CC[C@H]2[C@@H]3CCC4=CC(=O)CC[C@]4(C)[C@H]3CC[C@]12C`, the concentration at half-maximal activity (AC50) is 50 µM (active).

On to `CC1(C)C(C=C(Cl)Cl)C1C(=O)OCc1cccc(Oc2ccccc2)c1` (stereo not given), for which the call was inactive.

Take `S=C(S)NCCNC(=S)S.[Mn+2].[S-]C([S-])=NCCN=C([S-])[S-].[Zn+2]`: the AC50 was 5.39 µM (active) and 11.4 µM (active); the call was inactive.

Read-out in the next assay: JUN Transcription Factor, JUN (gene 3725)
In words: LTEA_HepaRG_JUN: Life Technologies and Expression Analysis (LTEA) Assay for JUN Transcription Factor using HepaRG (AID 2283513). The conditions noted are these: mRNA level, 48 h; actives raise or lower the signal. Put shortly: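 Cells plated 48 h, medium switched to serum-free induction medium, then dosed 48 h (100 uM top, half-log dilutions, 0.5% DMSO). RNA isolated; JUN measured by qRT-PCR against three housekeeping genes; gain or loss fitted relative to DMSO.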
As for `CSC(=O)c1cccc2nnsc12`, the result was inactive.

In the case of `c1ccc(Nc2ccccc2)cc1`, the outcome was inactive.

`CCOC(=O)NCCOc1ccc(Oc2ccccc2)cc1`: the result was inactive.

For the compound `CC(C)(c1ccc(O)cc1)c1ccc(O)cc1`, the outcome was inactive.

Turning to `Oc1ccc(C(c2ccc(O)cc2)C(Cl)(Cl)Cl)cc1`, the AC50 was 91.7 µM (active).

For `CCOC(=O)c1ccc(O)cc1`, the compound was classed as inactive.

In the case of `CCCCCOC(=O)COc1cc(N2C(=O)C3=C(CCCC3)C2=O)c(F)cc1Cl`, the outcome was inactive.

As to `C[C@]12CC[C@@H]3c4ccc(O)cc4C[C@@H](CCCCCCCCCS(=O)CCCC(F)(F)C(F)(F)F)[C@H]3[C@@H]1CC[C@@H]2O` (stereo not given in full), the AC50 is 0.0859 µM (active).

On to `CCCCCCC(C)OC(=O)COc1nc(F)c(Cl)c(N)c1Cl` (stereo not given), for which the outcome was inactive.

In the case of `N[C@@H](Cc1cc(I)c(Oc2ccc(O)c(I)c2)c(I)c1)C(=O)O`, the compound was classed as inactive.

For `CCNc1nc(N)nc(Cl)n1`, the compound was classed as inactive.

Turning to `COCCO`, the compound was classed as inactive.

In the case of `CCN(Cc1c(F)cccc1Cl)c1c([N+](=O)[O-])cc(C(F)(F)F)cc1[N+](=O)[O-]`, the compound was called inactive.

Take `CN(C)C(=O)Nc1ccc(Cl)c(Cl)c1`: the call was inactive.

As for `CCCCOCCOCCOCc1cc2c(cc1CCC)OCO2`, the call was inactive.

Take `CCOC(=O)C(C)Oc1ccc(Oc2cnc3cc(Cl)ccc3n2)cc1` (stereo not given): the call was inactive.

Turning to `CCSC(=O)N(CC(C)C)CC(C)C`, the compound was classed as inactive.

With `COC(=O)CSc1cc(N=c2sc(=O)n3n2CCCC3)c(F)cc1Cl`, the compound was classed as inactive.

On to `c1ccc2[nH]c(-c3cscn3)nc2c1`, for which the result was inactive.

In the case of `CCCCC(CC)COC(=O)c1ccccc1C(=O)O` (stereo not given), the call was inactive.

As to `CCOC(=O)C(C)Oc1ccc(Oc2nc3ccc(Cl)cc3o2)cc1` (stereo not given), the compound was classed as inactive.

Regarding `O=C(c1ccccc1)C1CCCCC1`, the compound was called inactive.

As to `COc1c(Cl)ccc(Cl)c1C(=O)O`, the result was inactive.

Turning to `CC(=O)[C@H]1CC[C@H]2[C@@H]3CCC4=CC(=O)CC[C@]4(C)[C@H]3CC[C@]12C`, the AC50 was 50 µM (active).

On to `CC1(C)C(C=C(Cl)Cl)C1C(=O)OCc1cccc(Oc2ccccc2)c1` (stereo not given), for which the call was inactive.

On to `S=C(S)NCCNC(=S)S.[Mn+2].[S-]C([S-])=NCCN=C([S-])[S-].[Zn+2]`, for which the concentration at half-maximal activity (AC50) was 1.36 µM (active) and 1.75 µM (active); the call was inactive.

Read-out in another assay: Lipase C (LIPC), LIPC (gene 3990)
In words: LTEA_HepaRG_LIPC: Life Technologies and Expression Analysis (LTEA) Assay for Lipase C (LIPC) using HepaRG (AID 2283514). The conditions noted are these: mRNA level, 48 h; actives raise or lower the signal. Put shortly: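 HepaRG cells, 48 h after plating, treated in duplicate for 48 h in serum-free induction medium over 8 half-log concentrations from 100 uM, 0.5% DMSO. LIPC mRNA by TaqMan qRT-PCR normalized to ACTB/GAPDH/POLR2A; bidirectional fit versus DMSO.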
In the case of `CSC(=O)c1cccc2nnsc12`, the compound was called inactive.

For `c1ccc(Nc2ccccc2)cc1`, the result was inactive.

As for `CCOC(=O)NCCOc1ccc(Oc2ccccc2)cc1`, the concentration at half-maximal activity (AC50) is 89 µM (active).

Turning to `CC(C)(c1ccc(O)cc1)c1ccc(O)cc1`, the result was inactive.

Take `Oc1ccc(C(c2ccc(O)cc2)C(Cl)(Cl)Cl)cc1`: the AC50 was 78.8 µM (active).

In the case of `CCOC(=O)c1ccc(O)cc1`, the outcome was inactive.

For `CCCCCOC(=O)COc1cc(N2C(=O)C3=C(CCCC3)C2=O)c(F)cc1Cl`, the result was inactive.

Take `C[C@]12CC[C@@H]3c4ccc(O)cc4C[C@@H](CCCCCCCCCS(=O)CCCC(F)(F)C(F)(F)F)[C@H]3[C@@H]1CC[C@@H]2O` (stereo not given in full): the AC50 was 50 µM (active).

As to `CCCCCCC(C)OC(=O)COc1nc(F)c(Cl)c(N)c1Cl` (stereo not given), the call was inactive.

With `N[C@@H](Cc1cc(I)c(Oc2ccc(O)c(I)c2)c(I)c1)C(=O)O`, the half-maximal activity concentration (AC50) was 72.3 µM (active).

For the compound `CCNc1nc(N)nc(Cl)n1`, the compound was called inactive.

Take `COCCO`: the outcome was inactive.

As for `CCN(Cc1c(F)cccc1Cl)c1c([N+](=O)[O-])cc(C(F)(F)F)cc1[N+](=O)[O-]`, the AC50 was 50 µM (active).

As for `CN(C)C(=O)Nc1ccc(Cl)c(Cl)c1`, the compound was called inactive.

For `CCCCOCCOCCOCc1cc2c(cc1CCC)OCO2`, the result was inactive.

As to `CCOC(=O)C(C)Oc1ccc(Oc2cnc3cc(Cl)ccc3n2)cc1` (stereo not given), the compound was called inactive.

Consider `CCSC(=O)N(CC(C)C)CC(C)C`, for which the compound was classed as inactive.

Turning to `COC(=O)CSc1cc(N=c2sc(=O)n3n2CCCC3)c(F)cc1Cl`, the compound was classed as inactive.

With `c1ccc2[nH]c(-c3cscn3)nc2c1`, the compound was classed as inactive.

Turning to `CCCCC(CC)COC(=O)c1ccccc1C(=O)O` (stereo not given), the compound was classed as inactive.

Consider `CCOC(=O)C(C)Oc1ccc(Oc2nc3ccc(Cl)cc3o2)cc1` (stereo not given), for which the call was inactive.

Turning to `O=C(c1ccccc1)C1CCCCC1`, the call was inactive.

With `COc1c(Cl)ccc(Cl)c1C(=O)O`, the compound was classed as inactive.

As to `CC(=O)[C@H]1CC[C@H]2[C@@H]3CCC4=CC(=O)CC[C@]4(C)[C@H]3CC[C@]12C`, the AC50 is 34.6 µM (active).

Take `CC1(C)C(C=C(Cl)Cl)C1C(=O)OCc1cccc(Oc2ccccc2)c1` (stereo not given): the outcome was inactive.

`S=C(S)NCCNC(=S)S.[Mn+2].[S-]C([S-])=NCCN=C([S-])[S-].[Zn+2]`: the half-maximal activity concentration (AC50) is 1.21 µM (active) and 1.2 µM (active) and 1.48 µM (active).
